Inconclusive results are not listed. Where a call stands in place of a potency, no number is given. Values without a mark were called inactive. Active and inactive are the calls of the source. The call rests on the fitted dose curve; in most records, active means well fitted cell-killing curve with a large enough effect in the repeat runs; inconclusive means weak or mixed curves, or effect the other way; inactive means flat fitted curve, though single readings scatter.
Potency means the concentration at half of the fitted maximal effect.

A short description of this test: cAMP Responsive Elements (CRE) small molecule antagonists, cell-based qHTS assay: qHTS cell viability counter screen (AID 2060913). Further: nearly all actives have a fitted effect of over 40% in size. The note with it: CRE-bla HEK293T viability, CellTiter-Glo luminescence, 5 h; series mostly up to 92.4 µM. An excerpt: U.S. Tox21 Program National Center for Advancing Translational Sciences [NCATS] Division of Preclinical Innovation [DPI] U.S. Environmental Protection Agency [EPA] National Institutes of Environmental Health Sciences [NIEHS] National Toxicology Program [NTP] U.S. Food and Drug Administration [FDA] Tox21 Assay Overview: CREB (cyclic-AMP Responsive Element Binding Protein) is a cellular transcription factor. It binds to certain DNA sequences called cAMP Responsive Elements (CRE) and regulates the transcription of the genes. […] This cell line can be used to find agonists/antagonists of the cyclic AMP signaling pathway. The activation of the report gene under culture conditions can be detected by fluorescence intensity. This cell line has been used to screen the Tox21 10K compound library to identify agonists that induce oxidative stress. The cytotoxicity of the Tox21 compound library against the CRE-bla cell line was tested in parallel by measuring the cell viability using CellTiter-Glo assay (Promega, Madison, WI) in the same wells.
Tox21 Assay Protocol Summary: CRE-bla Hek 293T cells were suspended in assay medium (DMEM containing 10% dialyzed FBS, 0.1 mM NEAA, 1 mM sodium pyruvate and 25 mM HEPES) and dispensed at 2,000 cells/4 uL /well into 1536-well black wall/clear bottom plates using a Multidrop Combi (ThermoFisher Scientific, Waltham, MA) dispenser. After the assay plates were incubated at 37 C/5% CO2 for 18 hrs, 23 nL of compounds dissolved in DMSO, positive controls or DMSO only was transferred to the assay plate by a pintool workstation (Kalypsys, San Diego, CA), followed by addition of 1 uL of 1.25uM NKH477 (0.25 uM as final concentration) in assay medium using a Flying Reagent Dispenser (Aurora Discovery, San Diego, CA). The plates were incubated at 37 C and 5% CO2 for 3 hrs. Then 1 uL of LiveBLAzer B/G FRET substrate (Invitrogen, Carlsbad, CA) was added to each well using Bioraptr Flying Reagent Dispenser (FRD, Aurora Discovery, San Diego, CA). The plates were incubated at room temperature for 2 h, then fluorescence intensities were measured using an Envision plate reader (PerkinElmer, Shelton, CT) at Excitation 405nm, Emission 460nm and 530nm. The % activity was determined from the ratio of 460nm/530nm. For cell viability readout that measures cytotoxicity, 4 uL /well of CellTiter-Glo reagent was added into the assay plates using Bioraptr FRD. After 30 min incubation at room temperature, the luminescence intensity in the assay plates was measured using a ViewLux (PerkinElmer, Shelton, CT) plate reader.
For orientation: In qHTS, concentration-response curves come from the screen itself.
In the case of `O.O.O.O.O.O.O=S(=O)([O-])[O-].[Ni+2]`, the Potency result was “inactive”. For `CO[C@@H]1[C@H](OC(=O)NC(=O)CCl)CC[C@]2(CO2)[C@H]1[C@@]1(C)O[C@@H]1CC=C(C)C`, the viability change, negative = cytotoxic was 9.39% [at 18.9 µM]. As for `Nn1cnnc1`, the Potency entry was “inactive”.

As for `O=[N+]([O-])[O-].[Tl+]`, the Potency entry is “inactive”. As to `Brc1c(Br)c(Br)c(Br)c(Br)c1Br`, the viability change, negative = cytotoxic is 0.231% [at 8.39 µM]. Consider `CCN(CC)c1nc(C)cc(OP(=S)(OC)OC)n1`, for which the Potency entry is “inactive”.

For the compound `O=S1OCC2C(CO1)C1(Cl)C(Cl)=C(Cl)C2(Cl)C1(Cl)Cl` (stereo not given), the Potency was 61.1 µM (active). For `SCc1ccccc1`, the Potency result was “inactive”. For the compound `CCCCP(CCCC)CCCC`, the Potency entry was “inactive”. With `CCCN(CCC)c1c([N+](=O)[O-])cc(S(N)(=O)=O)cc1[N+](=O)[O-]`, the Potency was 43 µM (active). Regarding `O=C=NC1CCCCC1`, the Potency result is “inactive”. Take `CC(C)C(C)(N)C#N` (stereo not given): the Potency entry was “inactive”. Still for that read-out and setting: to `[O]=[Cd]` belongs “inactive”; to `C=CC(=O)N(C)C`, “inactive”.

`CCCCCCCCCCCCN=C(N)N`: the viability change, negative = cytotoxic is -6.77% [at 3.27 µM]. `CN(C)CCc1c[nH]c2ccccc12`: the Potency entry is “inactive”. As for `COC1=CC(=O)O[C@@H](/C=C/c2ccccc2)C1`, the Potency entry is “inactive”.

For `CCc1ccccc1N`, the Potency result was “inactive”. Turning to `ClCC1CO1` (stereo not given), the Potency result was “inactive”.

For the compound `N#CCBr`, the Potency result is “inactive”. As for `CCOP(=S)(OCC)O/N=C(\C#N)c1ccccc1`, the Potency result was “inactive”.

As for `CC(Oc1ccc(Cl)cc1Cl)C(=O)O` (stereo not given), the Potency entry was “inactive”. For the compound `O=C(NCc1cccnc1)Nc1ccc([N+](=O)[O-])cc1`, the Potency result was “inactive”.

Regarding `COP(=S)(OC)Oc1ccc([N+](=O)[O-])cc1`, the Potency entry was “inactive”. Regarding `C[C@H]1CCC[C@H](O)CCCCCc2cc(O)cc(O)c2C(=O)O1`, the Potency entry was “inactive”. For the compound `COC(=O)C(Br)CBr` (stereo not given), the Potency result was “inactive”. In the case of `C[C@H](N)C(=O)c1ccccc1`, the Potency entry was “inactive”.

`CCCCOC(=O)c1ccccc1C(=O)OCCCC`: the Potency entry is “inactive”.

Consider `CCOC(=O)CP(=O)(OCC)OCC`, for which the Potency result is “inactive”. Take `Cc1ccc(C)c2ccccc12`: the Potency entry is “inactive”. Still for that read-out and setting: to `COP(=S)(OC)Oc1ccc(Sc2ccc(OP(=S)(OC)OC)cc2)cc1` belongs “inactive”; to `CC(C)CON=O`, “inactive”; to `CC(C)Oc1cccc(NC(=O)c2ccccc2C(F)(F)F)c1`, “inactive”. On to `CCCCc1c(C)nc(NCC)nc1OS(=O)(=O)N(C)C`, for which the Potency entry was “inactive”. On the same count and under the same terms, as for `CCOc1ccc(C(C)(C)COCc2cccc(Oc3ccccc3)c2)cc1`, the entry is “inactive”; as for `S=C=Nc1cccc2ccccc12`, “inactive”; as for `Oc1cc(Cl)c(Cl)cc1Cl`, “inactive”.

Regarding `CNC(=O)Oc1cccc2c1OC(C)(C)O2`, the Potency entry was “inactive”.

Take `C1=Cc2cccc3cccc1c23`: the Potency entry was “inactive”. On to `CN(C)[C@@H]1C(=O)C(C(N)=O)=C(O)[C@@]2(O)C(=O)C3=C(O)c4c(O)ccc(Cl)c4[C@@](C)(O)[C@H]3C[C@@H]12`, for which the Potency result was “inactive”.

(Values after PubChem BioAssay (Tox21).)
